# Rows were chosen to be rich in hits. Some 0.7% of all compounds tested hit in one or more screens of this group.
# Mtb hypoxia inh – inhibitors of hypoxia-regulated fluorescent reporter in Mycobacterium tuberculosis; M. tuberculosis hypoxia-regulated fluorescent reporter, fluorescence; fluorescence inhibition, % (no concentration beside the values); 300,000 tested, 0.1% active; in the data active = fluorescence inhibition mostly above about 23%, no sharp cut-off; inactive = mostly below about 17%
# FadD28 binding – blocks FadD28 binding to the bisubstrate probe; fluorescence polarization; inhibition, % at 12.5 µM; 360,000 tested, 0.22% active; in the data active = inhibition above about 8.5%, passing the limit was not always enough
# SARS 3CLpro inh-1 – SARS-CoV 3CLpro protease inhibition. P0C6X7. recombinant SARS-CoV 3CLpro, quenched FRET peptide cleavage. inhibition, % at 6 µM. 290,000 tested, 0.14% active; in the data active = inhibition above about 12%
# VHR inh abs – DUSP3 (human) phosphatase inhibition. recombinant VHR phosphatase, pNPP absorbance. P51452. inhibition, % at 13.3 µM. 290,000 tested, 0.52% active; in the data active = inhibition above about 50%
# Target sequence (P51452 whole entry, looked up): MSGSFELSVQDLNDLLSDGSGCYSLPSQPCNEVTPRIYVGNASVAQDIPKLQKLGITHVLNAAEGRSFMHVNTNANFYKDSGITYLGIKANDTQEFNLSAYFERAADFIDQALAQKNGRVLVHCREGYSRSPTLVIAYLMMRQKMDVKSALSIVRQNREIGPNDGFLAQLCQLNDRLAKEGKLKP
# Mtb BioA inh – inhibitors of Mycobacterium tuberculosis BioA enzyme; purified M. tuberculosis BioA enzyme, plate reader; inhibition, % at 9.99 µM; 360,000 tested, 0.096% active; AID 602481; in the data active = inhibition above about 40%
# SARS 3CLpro inh-2 – confirmation of SARS coronavirus 3C-like protease inhibitors; 380 tested, 36% active; shares compounds with SARS 3CLpro inh-1; inhibition, % at 6 µM; QFRET protease activity assay, 3CLpro; in the data active = inhibition above about 13%
# * = called active by the depositor; . = not tested or not shown.
SMILES,Mtb hypoxia inh,FadD28 binding,SARS 3CLpro inh-1,VHR inh abs,Mtb BioA inh,SARS 3CLpro inh-2
O=C(O)c1ccc(NN=Cc2ccc(-c3ccccc3)cc2)cc1,10,.,.,.,.,.
CCc1cc(C(=O)c2ccc(C)cc2)c(NC(=O)CCl)s1,17,-3,20*,-4,.,44*
N#Cc1c(-c2ccccc2)nc(SCC(=O)Nc2ccc(OC(F)(F)Cl)cc2)[nH]c1=O,7,-5,16*,.,9,1
CCOC(=O)c1c(C)n(S(=O)(=O)c2ccc(C)cc2)c2ccc(O)c(C(=O)O)c12,6,-16,13*,32,9,1
COc1ccc(O)c(CN2CCCC(N3CCN(c4ccc(F)cc4)CC3)C2)c1 (centres undefined),-7,0,-2,44,1,.
COc1ccc(C(=O)Nn2cnc3scc(-c4cccs4)c3c2=O)c(O)c1,6,1,14*,.,-2,6
COc1ccccc1CCNC(=O)C(=O)NCC1OCCN1S(=O)(=O)c1ccc2c(c1)OCCO2 (centres undefined),-5,-5,13*,-3,0,-1
CC(C)(C)OC(=O)NC(C(=O)OC(C)(C)C)c1ccc2ccccc2c1 (centres undefined),5,.,.,.,.,.
COC(=O)c1sccc1NC(=S)N1CCCCC1C (centres undefined),-8,0,2,16,1,.
Cc1ccc(S(=O)(=O)Nc2cc(-c3ccccc3)nn2C)cc1Cl,9,1,14*,16,0,9
CN1CCN2c3ccc(N)cc3CC3(C(=O)NC(=O)NC3=O)C2C1 (centres undefined),7,-1,22*,16,-1,63*
Cc1nc(N2CCC(C)CC2)c2c(C)c(C(=O)Nc3ccc4c(c3)OCCO4)sc2n1,8,0,14*,5,-1,3
OC(CBr)C(O)C(O)C(O)CBr (centres undefined),-1,.,.,.,.,.
COc1ccc(C)cc1NC(=O)CSc1nc2scc(C)c2c(=O)[nH]1,2,-1,13*,-7,1,3
Cc1cccc(-n2nc(C)c3c(C(=O)O)cc(-c4cccs4)nc32)c1,2,-10,13*,-15,.,8
O=C1C2C(c3ccccc3)C=CC(c3ccccc3)C2C(=O)N1c1ccncc1 (centres undefined),.,-4,1,33,-1,.
CCOc1ccc(NC(=O)CSc2nc(NS(=O)(=O)c3ccc(C)cc3)cc(=O)[nH]2)cc1,10,-4,13*,7,1,0
CN(C)S(=O)(=O)c1cccc(NC(=O)CSc2cccc3cccnc23)c1,-2,-1,17*,1,-4,35*
CCc1ccc2c(c1)C(NC(C)=O)C(=O)N2CCN1CCOCC1 (centres undefined),.,2,14*,-4,-1,50*
CCOC(=O)c1c(NC(=O)CCl)sc(CN(C)C)c1-c1ccccc1,18,-1,31*,26,.,59*
CCOc1ccc(N(Cc2cc3ccc(C)cc3[nH]c2=O)S(=O)(=O)c2ccccc2)cc1,-7,0,13*,30,-1,6
COc1cccc(NC(=O)c2cc3ccccc3oc2=NO)c1,12,.,.,.,.,.
C[C@@H]1NC(=O)c2cc([N+](=O)[O-])cc(I)c2NCCCC[C@@H](C(N)=O)NC(=O)[C@H](CC(N)=O)NC1=O,.,-5,14*,8,10,6
CCc1nnc(NS(=O)(=O)c2ccc(NC(=O)/C=C/c3ccccc3Cl)cc2)s1,7,-26,13*,30,.,10
COc1cccc(C(=O)OCCN2C(=O)c3ccccc3C2=O)c1OC,23,0,-5,-29,0,.
SMILES,Mtb hypoxia inh,FadD28 binding,SARS 3CLpro inh-1,VHR inh abs,Mtb BioA inh,SARS 3CLpro inh-2
CCCOC(=O)c1c(-c2ccc(C)cc2C)csc1NC(=O)C1C2CCC(O2)C1C(=O)O (centres undefined),5,-4,12*,-2,2,1
Cc1cccc(Cc2c(C)nc3nc(SCC(=O)NCc4ccco4)nn3c2C)c1,5,-2,3,27,39,.
Cc1cc(C)cc(NS(=O)(=O)c2ccc3[nH]cc(C(=O)N4CCc5ccccc54)c(=O)c3c2)c1,12,-3,14*,-2,.,-2
O=C(O)c1ccccc1NS(=O)(=O)c1ccc(N/N=C/c2cccc(O)c2O)c([N+](=O)[O-])c1,.,2,.,.,1,.
O=C(c1ccncc1)N1CC[C@@H]2[C@@H](CO)Nc3ccc(-c4ccccc4)cc3[C@@H]21,.,.,.,.,10,.
CCc1c(O)nc(SCC(=O)Nc2nc3ccccc3s2)n(-c2ccc(C)cc2)c1=O,7,-3,-2,21,-3,.

# From PubChem
